Inconclusive results are not listed. Values without a mark were called inactive. Calls of active or inactive are those of the source. Calls follow the shape of the dose curve; as a rule, active = well fitted cell-killing curve with a large enough effect; inconclusive = small, poorly fitted or top-dose-only effect, or effect the other way; inactive = flat fitted curve, though single readings scatter.
These molecules were tested on Tov-21-G (assay: Primary qHTS to identify gynecologic anti-cancer compounds using libraries of approved drugs and bioactive compounds (AID 1345084; also: nearly all actives have a fitted effect of over 55% in size)). Conditions: Gynecologic cancer cell panel viability, ATPlite luminescence, 48 h; series mostly up to 57.5 µM; activity change, negative = cytotoxicity: at the top concentration.
Procedure, shortened: (§1)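 Cells, 1,000 per well, plated 16 h, then exposed 48 h at 37 C to compounds. Viability by ATPlite luminescence after 15 min at room temperature.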
% is scaled to controls: 0 for no effect and ±100 for the full control effect; potency is read from the fitted curve at half-maximal effect.

Row | SMILES | activity change, negative = cytotoxicity | Potency
1 | CCN1CCN(Cc2ccc(C(=O)Nc3ccc(C)c(Oc4ccc5c(c4)CC(=O)N5)c3)cc2C(F)(F)F)CC1 | -3.34% | 
2 | CN(C)Cc1ccc(-c2cnn3c(-c4cccc(NC(=O)c5cccc(C(F)(F)F)c5)c4)ccnc23)cc1 | 17.5% | 
3 | CC(=O)O[C@H]1CC2C(COC(=O)CC(C)C)=CO[C@@H](OC(=O)CC(C)C)C2[C@]12CO2 (stereo partly drawn) | -12.8% [at 25.3 µM] | 
4 | O=C(NNc1nc2cc(F)ccc2n2cccc12)c1cnccn1 |  | 8.91 µM (active)
5 | OC1(CN2CCC(COc3noc4cccc(O[C@@H]5CCOC5)c34)CC2)CCOCC1 | -0.833% | 
6 | CCCCNc1ncc(-c2ccc(CN3CCOCC3)cn2)c(NC2CCC(O)CC2)n1 (stereo not drawn) | -6.43% [at 25.3 µM] | 
7 | CCOC(=O)C1(CCOc2ccccc2)CCN(Cc2ccc(O)c(Cl)c2)CC1 | -4.23% | 
8 | Cc1c(OCc2cccc(-c3ccc(C(=O)O)cc3)c2)cc2c(c1C)C(=O)C(C1CCCC1)C2 (stereo not drawn) | 17.1% | 
9 | CC[C@H](C(=O)Nc1ccccc1N1CCCC1)c1ccccc1 | 13.6% | 
10 | CC(=O)OC1CCC2(C)C(CCC3(C)C2CC=C2C4C(C)C(C)CCC4(C)CCC23C)C1(C)C(=O)O (stereo not drawn) | -0.223% [at 25.3 µM] | 
11 | CC(C)=C[C@@H]1[C@H](CO[C@@H]2O[C@H](CO)[C@@H](O)[C@H](O)[C@H]2O)C1(C)C | 6.56% [at 38.5 µM] | 
12 | Cc1cc(-c2nc(-c3ccc(OC(F)(F)F)cc3)no2)nn1Cc1ccnc(N2CCN(C3CC3)CC2)c1 | -12.4% | 
13 | CC(C)(C)Oc1ccc(OCC2Cc3ccccc3CN2C(=O)c2cccc3ccccc23)cc1 (stereo not drawn) | 20.2% | 
14 | CC(C)Nc1nc(Nc2ccccc2)nc(-c2ccccc2)n1 | 0.183% | 
15 | CCO[C@H]1CN(C2CCC(O)(c3ccc4c(c3)OCO4)CC2)C[C@@H]1NC(=O)CNC(=O)c1cccc(C(F)(F)F)c1 (stereo partly drawn) | -1.1% | 
16 | COc1ccc(-c2c(C)nn3c(NCCN4CCOCC4)cc(C)nc23)cc1OC | -2.36% | 
17 | CC(=O)OC1C(OC(=O)c2ccccc2)C2C(=C(C)CCC2(C)C)C23CCC(C)(C2)C(=O)CC13 (stereo not drawn) | -26.7% [at 25.3 µM] | 
18 | CC(C)(O)C(=O)N1CCN(c2ccc(C(F)(F)F)c(C3=C(c4c[nH]c5ccccc45)C(=O)NC3=O)c2)CC1 | -1.55% | 
19 | C/C(=C/CO)CCC1C(C)CCC2C(C)(C)CCCC12C (stereo not drawn) | 3.22% | 
20 | Cn1c(CO)c(-c2ccccc2)c2cc([N+](=O)[O-])ccc21 | 3.6% | 

Row | SMILES | activity change, negative = cytotoxicity | Potency
21 | CCn1c(=O)n([C@H]2CCCN(c3nccc(-c4cc5ccccc5o4)n3)C2)c2ccccc21 | 13.2% | 
22 | Nc1cccc(CNC(=O)c2ccc(Oc3ccc(OCc4cccc(F)c4)cc3)nc2)c1 | -1.27% | 
23 | CN1CCN(Cc2ccc(NC(=O)Cc3ccc(Oc4cc(NC(=O)C5CC5)ncn4)cc3)cc2C(F)(F)F)CC1 |  | 6.31 µM (active)
24 | CC(=O)O[C@@H]1CC[C@@]2(C)[C@H](CC[C@@H]3[C@@H]2C[C@H](OC(C)=O)[C@]2(C)[C@@H](C(C)=O)CC[C@@H]32)C1 | -0.545% | 
25 | COc1cc(/C=N\NC(=O)c2ccc3c(c2)OCO3)ccc1OCc1ccccc1 | -15.4% | 
26 | CC1=CC2/C=C(\C)CCC(O)C(=O)C(O)CC(=O)C23C(=O)NC(CC(C)C)C3C1C (stereo not drawn) | -23.7% [at 25.3 µM] | 
27 | CC(=O)Nc1cccc(-c2csc(Nc3cc(C)ccn3)n2)c1 | -11.9% | 
28 | CCN(Cc1ccccc1)C(=O)Cn1c(=O)n(C)c2cnc(-c3ccccc3)nc21 | 17.1% | 
29 | O=C(N[C@@H]1CCCc2c1cnn2-c1ccc(F)cc1F)c1ccccn1 | 1.3% | 
30 | COc1cc(OC)c2c(=O)[nH]c(-c3cc(C)c(OCCO)c(C)c3)nc2c1 | -24.4% | 
31 | COC(=O)CC1OC(C)C2=C(O)c3c(O)cccc3C(=O)C23OC13 (stereo not drawn) |  | 6.31 µM (active)
32 | CC1(C)CC[C@]2(C(=O)O)CC[C@]3(C)C(=CCC4[C@@]5(C)C[C@@H](O)[C@H](O)[C@@](C)(CO)C5CC[C@]43C)[C@@H]2[C@@H]1O (stereo partly drawn) | 1.24% [at 25.3 µM] | 
33 | COc1cc(/C=C2\CC[C@H]3COC[C@@H](c4cc(F)c(F)c(F)c4)N3C2=O)ccc1-n1cnc(C)c1 | 2.63% | 
34 | COc1cc2c(cc1NS(=O)(=O)c1ccc(Br)cc1C)n(C)c(=O)n2C | 1.07% | 
35 | O=C(Nc1cccc([N+](=O)[O-])c1)c1cccc(S(=O)(=O)N2CCCCCC2)c1 | 2.93% | 
36 | CC(=O)NC(C(=O)O[C@H]1CCC(C)(C)[C@@H]2CC=C3C(=O)OCC3(O)[C@@]12C)C(C)C (stereo partly drawn) | -3.96% [at 38.5 µM] | 
37 | C[C@@H]1CC[C@@]23CC[C@]4(C)[C@@](C=CC5[C@@]6(C)CC[C@H](O)C(C)(C)C6CC[C@]54C)(OC2=O)C3[C@H]1C (stereo partly drawn) | 2.45% [at 25.3 µM] | 
38 | CC(C)(O)/C=C/C(=O)[C@](C)(O)[C@H]1[C@H](O)C[C@@]2(C)[C@@H]3CC=C4[C@@H](C[C@H](O[C@@H]5O[C@H](CO)[C@@H](O)[C@H](O)[C@H]5O)C(=O)C4(C)C)[C@]3(C)C(=O)C[C@]12C | 1.19% [at 25.3 µM] | 
39 | C=C1C(=O)OC2/C=C(\C)CC/C=C(\C)CC(OC(C)=O)C12 (stereo not drawn) | -24.6% | 

What follows are molecules tested on Tov112D in the same assay as above. Conditions: Gynecologic cancer cell panel viability, ATPlite luminescence, 48 h; series mostly up to 57.5 µM; activity change, negative = cytotoxicity: at the top concentration.
Procedure, shortened: as §1

Row | SMILES | activity change, negative = cytotoxicity | Potency
40 | CCN1CCN(Cc2ccc(C(=O)Nc3ccc(C)c(Oc4ccc5c(c4)CC(=O)N5)c3)cc2C(F)(F)F)CC1 | 10.5% | 
41 | CN(C)Cc1ccc(-c2cnn3c(-c4cccc(NC(=O)c5cccc(C(F)(F)F)c5)c4)ccnc23)cc1 | 18.3% | 
42 | CC(=O)O[C@H]1CC2C(COC(=O)CC(C)C)=CO[C@@H](OC(=O)CC(C)C)C2[C@]12CO2 (stereo partly drawn) | 7.18% [at 25.3 µM] | 
43 | O=C(NNc1nc2cc(F)ccc2n2cccc12)c1cnccn1 |  | 6.31 µM (active)
44 | OC1(CN2CCC(COc3noc4cccc(O[C@@H]5CCOC5)c34)CC2)CCOCC1 | -0.84% | 
45 | CCCCNc1ncc(-c2ccc(CN3CCOCC3)cn2)c(NC2CCC(O)CC2)n1 (stereo not drawn) | -4.54% [at 25.3 µM] | 
46 | CCOC(=O)C1(CCOc2ccccc2)CCN(Cc2ccc(O)c(Cl)c2)CC1 | -9.95% | 
47 | Cc1c(OCc2cccc(-c3ccc(C(=O)O)cc3)c2)cc2c(c1C)C(=O)C(C1CCCC1)C2 (stereo not drawn) | 3.05% | 
48 | CC[C@H](C(=O)Nc1ccccc1N1CCCC1)c1ccccc1 | -0.518% | 
49 | CC(=O)OC1CCC2(C)C(CCC3(C)C2CC=C2C4C(C)C(C)CCC4(C)CCC23C)C1(C)C(=O)O (stereo not drawn) | -2.15% [at 25.3 µM] | 
50 | CC(C)=C[C@@H]1[C@H](CO[C@@H]2O[C@H](CO)[C@@H](O)[C@H](O)[C@H]2O)C1(C)C | 8.6% [at 38.5 µM] | 
51 | Cc1cc(-c2nc(-c3ccc(OC(F)(F)F)cc3)no2)nn1Cc1ccnc(N2CCN(C3CC3)CC2)c1 | -23.5% | 
52 | CC(C)(C)Oc1ccc(OCC2Cc3ccccc3CN2C(=O)c2cccc3ccccc23)cc1 (stereo not drawn) | -20.8% | 
53 | CC(C)Nc1nc(Nc2ccccc2)nc(-c2ccccc2)n1 | -0.156% | 
54 | CCO[C@H]1CN(C2CCC(O)(c3ccc4c(c3)OCO4)CC2)C[C@@H]1NC(=O)CNC(=O)c1cccc(C(F)(F)F)c1 (stereo partly drawn) | 7.49% | 
55 | COc1ccc(-c2c(C)nn3c(NCCN4CCOCC4)cc(C)nc23)cc1OC | 3.23% | 
56 | CC(=O)OC1C(OC(=O)c2ccccc2)C2C(=C(C)CCC2(C)C)C23CCC(C)(C2)C(=O)CC13 (stereo not drawn) | -24.8% [at 25.3 µM] | 
57 | CC(C)(O)C(=O)N1CCN(c2ccc(C(F)(F)F)c(C3=C(c4c[nH]c5ccccc45)C(=O)NC3=O)c2)CC1 | 14.4% | 
58 | C/C(=C/CO)CCC1C(C)CCC2C(C)(C)CCCC12C (stereo not drawn) | 2.18% | 
59 | Cn1c(CO)c(-c2ccccc2)c2cc([N+](=O)[O-])ccc21 | -1.57% | 

Row | SMILES | activity change, negative = cytotoxicity | Potency
60 | CCn1c(=O)n([C@H]2CCCN(c3nccc(-c4cc5ccccc5o4)n3)C2)c2ccccc21 | 6.43% | 
61 | Nc1cccc(CNC(=O)c2ccc(Oc3ccc(OCc4cccc(F)c4)cc3)nc2)c1 | -26.4% | 
62 | CN1CCN(Cc2ccc(NC(=O)Cc3ccc(Oc4cc(NC(=O)C5CC5)ncn4)cc3)cc2C(F)(F)F)CC1 |  | 5.62 µM (active)
63 | CC(=O)O[C@@H]1CC[C@@]2(C)[C@H](CC[C@@H]3[C@@H]2C[C@H](OC(C)=O)[C@]2(C)[C@@H](C(C)=O)CC[C@@H]32)C1 | -13.8% | 
64 | COc1cc(/C=N\NC(=O)c2ccc3c(c2)OCO3)ccc1OCc1ccccc1 | -14% | 
65 | CC1=CC2/C=C(\C)CCC(O)C(=O)C(O)CC(=O)C23C(=O)NC(CC(C)C)C3C1C (stereo not drawn) | -15.4% [at 25.3 µM] | 
66 | CC(=O)Nc1cccc(-c2csc(Nc3cc(C)ccn3)n2)c1 | -19.7% | 
67 | CCN(Cc1ccccc1)C(=O)Cn1c(=O)n(C)c2cnc(-c3ccccc3)nc21 | 3.05% | 
68 | O=C(N[C@@H]1CCCc2c1cnn2-c1ccc(F)cc1F)c1ccccn1 | -2.5% | 
69 | COc1cc(OC)c2c(=O)[nH]c(-c3cc(C)c(OCCO)c(C)c3)nc2c1 | -16.3% | 
70 | COC(=O)CC1OC(C)C2=C(O)c3c(O)cccc3C(=O)C23OC13 (stereo not drawn) |  | 6.31 µM (active)
71 | CC1(C)CC[C@]2(C(=O)O)CC[C@]3(C)C(=CCC4[C@@]5(C)C[C@@H](O)[C@H](O)[C@@](C)(CO)C5CC[C@]43C)[C@@H]2[C@@H]1O (stereo partly drawn) | -24.2% [at 25.3 µM] | 
72 | COc1cc(/C=C2\CC[C@H]3COC[C@@H](c4cc(F)c(F)c(F)c4)N3C2=O)ccc1-n1cnc(C)c1 | 8.73% | 
73 | COc1cc2c(cc1NS(=O)(=O)c1ccc(Br)cc1C)n(C)c(=O)n2C | -18.7% | 
74 | O=C(Nc1cccc([N+](=O)[O-])c1)c1cccc(S(=O)(=O)N2CCCCCC2)c1 | 4.04% | 
75 | CC(=O)NC(C(=O)O[C@H]1CCC(C)(C)[C@@H]2CC=C3C(=O)OCC3(O)[C@@]12C)C(C)C (stereo partly drawn) | -9.81% [at 38.5 µM] | 
76 | C[C@@H]1CC[C@@]23CC[C@]4(C)[C@@](C=CC5[C@@]6(C)CC[C@H](O)C(C)(C)C6CC[C@]54C)(OC2=O)C3[C@H]1C (stereo partly drawn) | -1.37% [at 25.3 µM] | 
77 | CC(C)(O)/C=C/C(=O)[C@](C)(O)[C@H]1[C@H](O)C[C@@]2(C)[C@@H]3CC=C4[C@@H](C[C@H](O[C@@H]5O[C@H](CO)[C@@H](O)[C@H](O)[C@H]5O)C(=O)C4(C)C)[C@]3(C)C(=O)C[C@]12C | 16% [at 25.3 µM] | 
78 | C=C1C(=O)OC2/C=C(\C)CC/C=C(\C)CC(OC(C)=O)C12 (stereo not drawn) | -1.59% | 

— PubChem BioAssay (NCATS)
